Source: PubChem BioAssay (EPA / NIEHS)
Activity calls are given as the source filed them. Rule for the calls: active = hit-call score of the fitted dose curve at least 0.9, where 1 is the maximum; inactive = score below 0.9.

Assays:
[1] = target: Bile acid receptor (Homo sapiens) (UniProt Q96RI1); experiment: ATG_IR1_CIS: Attagene CIS-FACTORIAL HepG2 Assay for human Nuclear Receptor Subfamily 1 Group H Member 4 (NR1H4), IR1 submotif (AID 2282946); details: IR1 reporter transcription, actives raise or lower the signal
Summary of the method: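 Readout: reporter transcript levels by RT-PCR with fluorescent capillary electrophoresis, from HepG2 cells transiently transfected with multiplexed cis-regulated reporters and dosed 24 h. Gain- or loss-of-signal fitted versus DMSO negative control.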

[2] = ATG_GRE_CIS: Attagene CIS-FACTORIAL HepG2 Assay for human Glucocorticoid Response Elements (GRE) (AID 2282947); details: HepG2 GRE cis-reporter, Attagene multiplex mRNA; actives raise or lower the signal
Summary of the method: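 Cells (HepG2) bearing transfected cis-promoter reporter transcription units were treated with chemical for 24 hours. Reporter mRNA was measured via RT-PCR with capillary electrophoresis, and activity was fitted in both directions relative to DMSO.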

[3] = ATG_ISRE_CIS: Attagene CIS-FACTORIAL HepG2 Assay for human Interferon Regulatory Factor 1 (IRF1) binding to an Interferon-Stimulated Response Element (ISRE) (AID 2282948); details: HepG2 ISRE cis-reporter (Attagene), mRNA transcription readout; actives raise or lower the signal
Summary of the method: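 Signal reflects induction or loss of ISRE-linked reporter mRNA in transiently transfected HepG2 cells after a 24 h treatment, detected by fluorescent RT-PCR fragments on capillary electrophoresis and normalised to DMSO.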

[4] = ATG_M_32_CIS: Attagene CIS-FACTORIAL HepG2 Assay for M32 Transcription Factor (Internal Marker) (AID 2282949); details: HepG2 Attagene cis-factorial M32 reporter, mRNA; actives raise or lower the signal;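 note: background control marker of the multiplexed CIS panel rather than a real target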
Summary of the method: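 HepG2 human liver cells transiently transfected with cis-promoter-driven multiple reporter transcription units, dosed 24 h. Reporter mRNA quantified by RT-PCR, FAM-labelled primer extension, HpaI digest and capillary electrophoresis; bidirectional fit versus DMSO baseline.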

[5] = ATG_M_06_CIS: Attagene CIS-FACTORIAL HepG2 Assay for M06 Transcription Factor (Internal Marker) (AID 2282950); details: HepG2 Attagene CIS-FACTORIAL M06 internal marker reporter; actives raise or lower the signal
Summary of the method: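 Read-out is fluorescence of labelled reporter cDNA fragments resolved by capillary electrophoresis after RT-PCR. Cells: HepG2 carrying transfected cis-promoter reporter units, treated 24 h. Gain or loss of signal fitted relative to DMSO.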

[6] = target: Hypoxia-inducible factor 1-alpha (Homo sapiens) (UniProt Q16665); experiment: ATG_HIF1a_CIS: Attagene CIS-FACTORIAL HepG2 Assay for human Hypoxia Inducible Factor 1 (HIF1A) (AID 2282951); details: HepG2 Attagene cis-factorial HIF1a reporter transcription; actives raise or lower the signal
Summary of the method: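 Transient MRTU transfection of human HepG2 liver cells, 24 h compound treatment, then total RNA isolation, oligo(dT) reverse transcription, PCR amplification, fluorescent labelling and capillary electrophoresis of reporter fragments. Gain or loss relative to DMSO.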

[7] = target: Hepatocyte nuclear factor 6 (Homo sapiens) (UniProt Q9UBC0); experiment: ATG_HNF6_CIS: Attagene CIS-FACTORIAL HepG2 Assay for human Hepatocyte Nuclear Factor 6 (HNF6) (AID 2282952); details: HepG2 Attagene cis-factorial HNF6 reporter transcription; actives raise or lower the signal
Summary of the method: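 First, HepG2 cells were transfected with the multiplexed cis reporter library and dosed with chemical for 24 h. Next, RNA was reverse-transcribed, PCR-amplified and fluorescently labelled. Finally, HpaI-digested fragments were read by capillary electrophoresis.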

[8] = target: Heat shock factor protein 1 (Homo sapiens) (UniProt Q00613); experiment: ATG_HSE_CIS: Attagene CIS-FACTORIAL HepG2 Assay for human Heat Shock Transcription Factor 1 (HSE) (AID 2282953); details: HepG2 HSE cis-reporter, Attagene RNA transcription; actives raise or lower the signal
Summary of the method: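 HepG2, transient MRTU transfection, cis-promoter reporters (endogenous TF activity). 24 h compound. RNA → oligo(dT) RT → PCR → 6-FAM primer extension → HpaI cut → CE. Bidirectional fit vs DMSO.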

[9] = ATG_MRE_CIS: Attagene CIS-FACTORIAL HepG2 Assay for human Metal Responsive Element (MRE) (AID 2282954); details: HepG2 MRE cis-reporter transcription, Attagene multiplex; actives raise or lower the signal
Summary of the method: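 Cells were transfected with cis-promoter reporter transcription units, then dosed for 24 h. RNA was reverse-transcribed, amplified, fluorescently labelled and resolved by capillary electrophoresis, and activity was fitted in both directions relative to DMSO.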

[10] = ATG_PBREM_CIS: Attagene CIS-FACTORIAL HepG2 Assay for human Phenobarbital-responsive Enhancer Module (PBREM) (AID 2282955); details: HepG2 PBREM cis-reporter, Attagene multiplexed transcription; actives raise or lower the signal
Summary of the method: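 Endogenous transcription factors in human liver HepG2 cells drive a PBREM cis-element reporter, whose transcript level after 24 h treatment is quantified by RT-PCR with capillary electrophoresis; activity fitted in both directions against DMSO.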

Measured: AC50

Sequence of Hypoxia-inducible factor 1-alpha (Homo sapiens) (Q16665 whole entry, looked up, the tested form may be a part): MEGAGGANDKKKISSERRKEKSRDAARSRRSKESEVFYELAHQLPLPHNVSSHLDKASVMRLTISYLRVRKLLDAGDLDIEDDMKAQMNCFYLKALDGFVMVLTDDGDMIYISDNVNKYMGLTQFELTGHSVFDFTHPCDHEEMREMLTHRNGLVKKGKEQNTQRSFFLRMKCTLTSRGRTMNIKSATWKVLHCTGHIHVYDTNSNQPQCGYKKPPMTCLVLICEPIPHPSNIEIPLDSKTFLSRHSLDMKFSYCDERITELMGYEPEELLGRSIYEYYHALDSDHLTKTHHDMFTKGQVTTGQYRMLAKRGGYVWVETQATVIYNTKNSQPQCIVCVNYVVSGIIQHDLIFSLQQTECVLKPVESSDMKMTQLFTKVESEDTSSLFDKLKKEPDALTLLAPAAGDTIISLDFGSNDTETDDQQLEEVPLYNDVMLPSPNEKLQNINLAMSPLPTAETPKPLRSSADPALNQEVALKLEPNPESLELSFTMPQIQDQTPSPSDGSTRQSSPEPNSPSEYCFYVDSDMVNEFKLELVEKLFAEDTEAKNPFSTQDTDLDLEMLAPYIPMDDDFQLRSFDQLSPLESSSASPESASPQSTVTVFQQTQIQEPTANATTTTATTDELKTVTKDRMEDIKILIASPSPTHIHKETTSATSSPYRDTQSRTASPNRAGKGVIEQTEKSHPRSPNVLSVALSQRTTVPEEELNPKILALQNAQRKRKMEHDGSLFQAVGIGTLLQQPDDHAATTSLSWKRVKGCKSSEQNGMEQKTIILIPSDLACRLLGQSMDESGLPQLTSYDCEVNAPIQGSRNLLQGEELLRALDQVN
Sequence of Bile acid receptor (Homo sapiens) (Q96RI1 whole entry, looked up): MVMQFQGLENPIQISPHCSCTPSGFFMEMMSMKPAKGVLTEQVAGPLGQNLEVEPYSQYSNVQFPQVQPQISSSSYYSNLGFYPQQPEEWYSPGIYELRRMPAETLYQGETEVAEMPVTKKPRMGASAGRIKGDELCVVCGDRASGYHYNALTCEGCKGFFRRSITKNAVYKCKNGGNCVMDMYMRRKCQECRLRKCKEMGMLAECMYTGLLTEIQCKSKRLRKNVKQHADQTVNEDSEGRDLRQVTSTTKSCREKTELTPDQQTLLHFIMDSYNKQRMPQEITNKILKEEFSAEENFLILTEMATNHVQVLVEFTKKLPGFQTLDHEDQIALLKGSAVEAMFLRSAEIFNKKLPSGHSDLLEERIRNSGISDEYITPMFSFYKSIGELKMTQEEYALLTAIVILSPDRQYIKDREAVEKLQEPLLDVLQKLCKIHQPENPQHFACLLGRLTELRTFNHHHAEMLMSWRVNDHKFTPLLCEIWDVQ
Sequence of Hepatocyte nuclear factor 6 (Homo sapiens) (Q9UBC0 whole entry, looked up, the tested form may be a part): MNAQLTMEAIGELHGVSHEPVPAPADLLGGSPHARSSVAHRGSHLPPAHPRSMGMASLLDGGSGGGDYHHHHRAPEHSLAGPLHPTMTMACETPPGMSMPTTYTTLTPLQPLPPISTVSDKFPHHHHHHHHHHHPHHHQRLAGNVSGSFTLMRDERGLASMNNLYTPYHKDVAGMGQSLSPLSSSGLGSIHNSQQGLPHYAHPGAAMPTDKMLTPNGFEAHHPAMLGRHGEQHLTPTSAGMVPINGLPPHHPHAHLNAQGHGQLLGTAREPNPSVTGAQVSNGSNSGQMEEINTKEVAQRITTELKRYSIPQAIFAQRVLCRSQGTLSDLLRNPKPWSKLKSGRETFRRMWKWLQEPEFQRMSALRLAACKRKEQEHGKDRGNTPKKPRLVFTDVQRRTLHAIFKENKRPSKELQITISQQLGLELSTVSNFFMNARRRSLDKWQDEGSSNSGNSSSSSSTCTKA
Sequence of Heat shock factor protein 1 (Homo sapiens) (Q00613 whole entry, looked up): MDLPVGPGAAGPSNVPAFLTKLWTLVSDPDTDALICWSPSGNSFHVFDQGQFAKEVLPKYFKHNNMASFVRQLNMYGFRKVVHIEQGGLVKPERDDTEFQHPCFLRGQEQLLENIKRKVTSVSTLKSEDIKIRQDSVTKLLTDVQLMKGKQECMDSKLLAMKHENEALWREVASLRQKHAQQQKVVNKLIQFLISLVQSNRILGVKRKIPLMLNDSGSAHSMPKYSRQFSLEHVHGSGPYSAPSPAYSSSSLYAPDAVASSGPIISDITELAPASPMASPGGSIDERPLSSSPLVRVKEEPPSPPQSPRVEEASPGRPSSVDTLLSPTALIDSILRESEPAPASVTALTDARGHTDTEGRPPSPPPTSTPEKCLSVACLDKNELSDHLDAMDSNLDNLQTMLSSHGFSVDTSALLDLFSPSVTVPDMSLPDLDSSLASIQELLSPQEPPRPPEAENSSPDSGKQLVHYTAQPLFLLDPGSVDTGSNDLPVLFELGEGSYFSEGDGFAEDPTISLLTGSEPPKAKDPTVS

CCCCC1CCC(O)CC1 (stereo not drawn)
inactive: all assays above

CSCCC=O
not listed: [8]
inactive: all other assays above

CCOC(=O)[C@@H](C)Oc1ccc(Oc2nc3ccc(Cl)cc3o2)cc1
inactive: all assays above

COC(=O)c1ccc([N+](=O)[O-])cc1
inactive: all assays above

CCCCCCCCC=CCCCCCCCC1=NCCN1CCO
active: [1] 26.1 µM | [3] 189 µM
not listed: [9]
inactive: all other assays above

C=COCCOCCOC=C
inactive: all assays above

CN(C)CCOc1ccc(/C(=C(/CCCl)c2ccccc2)c2ccccc2)cc1
inactive: all assays above

CCCC(C)=O
inactive: all assays above

CCCCCCC(C)(C)S
inactive: all assays above

COC(C)(C)CC(C)=O
not listed: [8]
inactive: all other assays above

CC(C)(C)C1=CC(=O)C(C(C)(C)C)=CC1=O
inactive: [1] | [4] | [5] | [10]
active: [2] 50 µM | [3] 71.2 µM | [6] 33.3 µM | [7] 78.1 µM | [8] 97.3 µM | [9] 50 µM

CCC(C)c1cc([N+](=O)[O-])cc([N+](=O)[O-])c1OC(=O)OC(C)C (stereo not drawn)
active: [1] 27.4 µM | [3] 24.3 µM | [4] 49.2 µM | [8] 26.6 µM
not listed: [9]
inactive: all other assays above

CCN(CCC#N)c1ccc(N=Nc2ccc([N+](=O)[O-])cc2)cc1
inactive: all assays above

O=C(O)c1ccc(O)cc1
inactive: all assays above

CCCCCCCCCC(C)C=O (stereo not drawn)
inactive: all assays above

O=C(O)COCC(=O)O
inactive: all assays above

CCc1ncc(C)[nH]1
inactive: all assays above

CCN(CC)C(=O)N(CC)CC
inactive: all assays above

CC(C)(C)CC(C)(C)c1ccc(OCCOCC[N+](C)(C)Cc2ccccc2)cc1
active: [9] 8.35 µM
not listed: [8] | [10]
inactive: all other assays above

CC1CC(O)CC(C)(C)C1 (stereo not drawn)
not listed: [8]
inactive: all other assays above

C=CC(=O)OCCC#N
inactive: [4] | [5] | [7] | [10]
active: [1] 58.1 µM | [2] 64.2 µM | [3] 70 µM | [6] 56.6 µM | [8] 170 µM | [9] 86.2 µM

C=CC(C)(O)CCC=C(C)C (stereo not drawn)
not listed: [9]
inactive: all other assays above

CS(=O)(=O)c1ccc(C2=C(c3ccccc3)C(=O)OC2)cc1
inactive: all assays above

CCCCCCCCCCCCCC(=O)OCC(O)CO (stereo not drawn)
inactive: all assays above

CCCCCCCC(=O)OCCCCCC
inactive: all assays above

CC1(C)O[C@@H]2C[C@H]3[C@@H]4CCC5=CC(=O)C=C[C@]5(C)[C@@]4(F)[C@@H](O)C[C@]3(C)[C@]2(C(=O)CO)O1
active: [2] 0.419 µM
not listed: [8] | [10]
inactive: all other assays above

CC1(C)COCN1
not listed: [4]
inactive: all other assays above

CC(=O)CC(=O)Nc1ccccc1
not listed: [6] | [10]
inactive: all other assays above

CCC1CCCCC1
not listed: [6] | [8]
inactive: all other assays above

O=C1OC2(c3ccccc31)c1ccc(O)c(Br)c1Oc1c2ccc(O)c1Br
active: [10] 35.3 µM
not listed: [6]
inactive: all other assays above

Nc1ccc(Cl)c([N+](=O)[O-])c1
not listed: [6] | [10]
inactive: all other assays above

CCC1(c2ccccc2)C(=O)NCNC1=O
not listed: [6] | [8]
inactive: all other assays above

CSc1c(Cl)c(Cl)c(Cl)c(Cl)c1Cl
active: [1] 5.76 µM | [3] 27.9 µM | [9] 100 µM
not listed: [6]
inactive: all other assays above

CC(C=O)Cc1ccc(C(C)(C)C)cc1 (stereo not drawn)
not listed: [4] | [9]
inactive: all other assays above

C=C1CC[C@H](O)C/C1=C/C=C1\CCC[C@]2(C)[C@@H]([C@H](C)/C=C/[C@H](C)C(C)C)CC[C@@H]12
not listed: [6]
inactive: all other assays above

CCOC(=O)CN
not listed: [5]
inactive: all other assays above

Oc1c(Cl)cc(Cl)c(Cl)c1Cc1c(O)c(Cl)cc(Cl)c1Cl
inactive: [1] | [2] | [4] | [7]
active: [3] 6 µM | [6] 8.52 µM | [8] 17.1 µM | [9] 9.9 µM | [10] 1.12 µM

O=C(O)CNc1ccccc1
active: [4] 165 µM
not listed: [5]
inactive: all other assays above

CC=CC=CCOC(=O)C(C)C
active: [3] 100 µM
not listed: [6] | [9]
inactive: all other assays above

Nc1ccc(N)c2c1C(=O)c1ccccc1C2=O
not listed: [4]
inactive: all other assays above

C1CCCCC1
not listed: [5]
inactive: all other assays above

Cc1c(OCC(F)(F)F)ccnc1CS(=O)c1nc2ccccc2[nH]1 (stereo not drawn)
active: [9] 73.1 µM
not listed: [6] | [8]
inactive: all other assays above

NCc1ccco1
not listed: [6]
inactive: all other assays above

C=C(CC(=O)O)C(=O)O
inactive: [1] | [2] | [3] | [4] | [7] | [8]

CC=Cc1ccc(OC)c(OC)c1
not listed: [5] | [10]
inactive: all other assays above

COCCc1ccc(OCC(O)CNC(C)C)cc1 (stereo not drawn)
not listed: [6] | [8]
inactive: all other assays above

OCC#CCO
inactive: [1] | [2] | [3] | [4] | [7]

COc1ccc(CCN2CCC(Nc3nc4ccccc4n3Cc3ccc(F)cc3)CC2)cc1
not listed: [6]
inactive: all other assays above

COc1cc(Cl)c(OC)cc1N
inactive: [1] | [2] | [3] | [5] | [6] | [7]

CCC(Cl)C(Cl)C(Cl)CC(Cl)C(Cl)C(C)Cl (stereo not drawn)
inactive: [2] | [3] | [4] | [5] | [7]
active: [1] 10.5 µM | [9] 74 µM

Cc1ccc(N)c(S(=O)(=O)O)c1
not listed: [4] | [10]
inactive: all other assays above

c1ccc(Oc2ccccc2)cc1
not listed: [4]
inactive: all other assays above

COC(=O)Nc1ccc(Cl)c(Cl)c1
active: [2] 25.7 µM | [3] 30.7 µM | [9] 49.7 µM
not listed: [6]
inactive: all other assays above

Clc1ccc(C(c2ccccc2Cl)C(Cl)Cl)cc1 (stereo not drawn)
active: [1] 43.8 µM | [3] 60.9 µM | [9] 171 µM
not listed: [6]
inactive: all other assays above

C[C@H]1O[C@@H](O[C@H]2[C@@H](O)C[C@H](O[C@H]3[C@@H](O)C[C@H](O[C@H]4CC[C@@]5(C)[C@H](CC[C@@H]6[C@@H]5C[C@@H](O)[C@]5(C)[C@@H](C7=CC(=O)OC7)CC[C@]65O)C4)O[C@@H]3C)O[C@@H]2C)C[C@H](O)[C@@H]1O
active: [1] 0.253 µM | [2] 3.3 µM | [3] 0.179 µM | [8] 0.194 µM | [9] 0.182 µM
inactive: [4] | [5] | [7]
